FLuc modulator – firefly luciferase modulation, counter-screen for miR-21 project; P08659; purified FLuc, Km substrates, luminescence inhibition; Potency, µM (titrated, usually from 57.5 µM), usual class: inhibitors; hit rate 6.9% among 360,000; AID 588342; note: nearly all actives have a fitted effect of over 55% in size
Target sequence (P08659 whole entry, looked up): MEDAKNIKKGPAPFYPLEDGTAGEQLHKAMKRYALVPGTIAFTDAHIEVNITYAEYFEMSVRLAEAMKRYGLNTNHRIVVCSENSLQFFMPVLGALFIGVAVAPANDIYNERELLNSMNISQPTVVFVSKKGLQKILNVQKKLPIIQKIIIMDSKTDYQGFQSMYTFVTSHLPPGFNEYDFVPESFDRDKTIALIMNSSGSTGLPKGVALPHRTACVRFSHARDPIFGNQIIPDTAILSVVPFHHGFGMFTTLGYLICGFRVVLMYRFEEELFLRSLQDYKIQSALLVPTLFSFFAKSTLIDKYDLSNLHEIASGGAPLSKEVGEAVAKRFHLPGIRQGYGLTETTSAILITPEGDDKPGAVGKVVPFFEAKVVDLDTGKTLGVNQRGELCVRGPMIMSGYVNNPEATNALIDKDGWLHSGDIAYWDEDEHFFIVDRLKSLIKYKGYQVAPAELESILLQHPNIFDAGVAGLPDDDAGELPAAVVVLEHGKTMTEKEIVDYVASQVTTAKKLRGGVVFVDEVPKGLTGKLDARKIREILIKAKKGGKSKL
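Purified P. pyralis luciferase, 10 nM final, with Km-level 10 uM D-luciferin and 10 uM ATP in 50 mM Tris acetate pH 7.5, 10 mM Mg acetate, 0.01% Tween-20, 0.05% BSA; 6-point qHTS titration about 60 µM downward; luminescence read.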
NPC1 promoter act – NPC1 promoter activation. Huh7 NPC1 promoter luciferase reporter, 24 h. Potency, µM (highest dose often 9.22 µM), hits mostly activators. hit rate 2.4% among 320,000. AID 485313; note: nearly all actives have a fitted effect of over 60% in size
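Luminescence from an NPC1 promoter-driven luciferase reporter in stably transfected Huh7 cells was measured after 24 h compound treatment at 37 °C, followed by 10 min ambient incubation with luciferase detection reagent.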
Luc counter – blocks Kinase-Glo luciferase, a counter-screen artifact; Potency, µM (highest dose often 38.3 µM), most hits filed as inhibitors; Kinase-Glo luciferase, ATP luminescence, 8 min; AID 1379; hit rate 0.28% among 200,000; note: nearly all actives have a fitted effect of over 60% in size
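Kinase-Glo luciferase light output from ATP and luciferin was measured with 10 uM ATP, within the enzyme's linear range. Buffer: 50 mM imidazole pH 7.2, 50 mM KCl, 7 mM MgCl2, 0.01% Tween 20, 0.05% BSA; luminescence read after 8 min at ambient temperature.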
SMN2 splice up – increases expression of the SMN2 splice variant; HEK293 SMN2-luciferase splicing reporter, luminescence, 30-36 h; Potency, µM (series often up to 46.1 µM), most hits filed as activators; hit rate 2.8% among 210,000; note: nearly all actives have a fitted effect of over 55% in size
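HEK293 cells carry an SMN2 […]–luciferase reporter in which exon 7 inclusion puts luciferase in frame. Cells were plated 10-12 h before compound addition, then incubated 30-36 h at 37C. ONE-Glo luminescence was read; sodium butyrate at 4.5 mM final served as control.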
Rab9 promoter act – Rab9 promoter activation. hit rate 2.8% among 320,000. Huh7 Rab9 promoter-luciferase reporter, luminescence, 24 h. Potency, µM (doses to about 9.22 µM), actives largely listed as activators; note: nearly all actives have a fitted effect of over 60% in size
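Measured in stably transfected Huh7 cells bearing a Rab9 promoter–luciferase construct: 24 h compound treatment at 37 °C, followed by luminescence detection.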
ELG1 genotox – induces genotoxicity in HEK293T cells with luciferase-tagged ELG1; HEK293T ELG1-luciferase reporter, luminescence, 16 h; Potency, µM (highest dose often 46 µM), actives largely listed as activators; hit rate 1.3% among 330,000; AID 504466; note: nearly all actives have a fitted effect of over 60% in size
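Step 1: seed 2,000 HEK293T ELG1-luciferase cells per well. Step 2: add compound or DMSO, incubate 16 hr at 37 °C. Step 3: ONE-Glo, 30 min at room temperature, read luminescence.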
A number is an active result; n = inactive; u = inconclusive; x = not tested or not shown; [ ] = remark or other dose. An excerpt weighted towards active compounds, which were near 7.5% of everything screened. Calls come from the whole dose curve; as a rule, active = well fitted curve in the direction sought with a large enough effect; inconclusive = small, poorly fitted or top-dose-only effect, or another doubt; inactive = no such curve, though single readings can be large; an effect the other way counts as inactive or inconclusive.

SMILES | FLuc modulator | NPC1 promoter act | Luc counter | SMN2 splice up | Rab9 promoter act | ELG1 genotox
Cc1ccccc1OCC1Cn2c(nc3c2c(=O)n(C)c(=O)n3C)O1 (stereo unspecified) | n | n | x | x | n | n
COc1ccc(C(=O)Nc2cc(C(C)C)c(O)c(S(=O)(=O)c3ccc(Cl)cc3)c2C)cc1 | u | x | x | 11.2µM | x | x
Cc1ccccc1/C=C1\CCCc2ccccc2C1=O | 2.39µM | 3.98µM | u | 10µM | 0.891µM | u
CCOc1cc(-c2nc3ccccc3s2)ccc1O | 15µM | u | x | x | n | u
CCc1cc(C)cc(OCCNC(=O)c2cncc(Br)c2)c1 | n | n | n | n | n | n
Nc1ccc(O)cc1C(=O)OCC(=O)C12CC3CC(CC(C3)C1)C2 | 15µM | n | n | n | n | n
O=C(c1ccccc1)n1nc(-c2ccc(Cl)cc2)nc1NCc1ccco1 | n | x | x | u | x | x
CCOc1ccc(NC(=O)c2oc3ccccc3c2NC(=O)C2CCCCC2)cc1 | n | x | x | n | x | x
COc1ccccc1/C=C/C=N/NC(=O)c1cnccn1 | u | n | n | x | n | n
COc1cccc([C@@H]2Oc3ccc(OC)cc3C(=O)[C@H]2OC(=O)NCc2ccco2)c1 | x | x | n | u | x | x
Nc1cc(S(N)(=O)=O)ccc1SSc1ccc(S(N)(=O)=O)cc1N | x | x | n[7.66 µM] | n[9.22 µM] | x | x
C(=N\Nc1nc2ccccc2s1)/c1ccc2c(c1)OCO2 | 0.76µM | 4µM | n | 1µM | 1.3µM | u
CCOC(=O)C1=C(CN2CCN(C(=O)c3ccco3)CC2)NC(=O)NC1c1ccc(OC)cc1 (stereo unspecified) | n | n | x | x | n | n
Cc1csc(NC(=O)CSc2nsc(SCC(=O)Nc3nc(C)cs3)c2C#N)n1 | u | 2.5µM | n | 11µM | 1.6µM | u
c1ccc(Oc2cc(-c3ccccc3)ncn2)cc1 | 15.1µM | u | n | u | u | u
Cc1cccc(NC(=O)CSc2nc3c(oc4ccccc43)c(=O)n2-c2ccccc2)c1C | n | x | x | n | x | x
COc1cc(-c2nc3cnccn3c2Nc2ccc(C(C)C)cc2)ccc1O | n | n | n | n | n | n
Cc1cc(NC(=O)c2ccccc2C)ccc1NC(=O)c1ccccc1Cl | u | n | x | x | n | n
COc1ccc(Nc2oc(-c3cccs3)nc2C#N)cc1 | 4.78µM | u | n | u | 3.16µM | u
COC(=O)C1CCN(C(=O)CSc2nc3ccc(OC)cc3[nH]2)CC1 | n | n | n | n | n | n
C=CCn1c(C)cc(C2=NNC(=NCc3ccccc3)SC2)c1C | 19µM | u | n | 12.6µM | 2.24µM | u
O=S(=O)(Nc1ccccc1O)c1ccc(Cl)nc1 | n | n | x | x | n | n
COc1ccc(OC)c(NC(=O)Cn2cc(C(=O)c3cccs3)c3ccccc32)c1 | n | x | x | n | x | x
CCC(C)(C)NC(=O)C(c1ccc(OC)cc1)N(Cc1cccs1)C(=O)CCC(=O)Nc1cc(C)on1 (stereo unspecified) | n | n | n | n | 0.63µM | n
O=C(c1cccs1)c1coc2ccc(O)cc12 | u | n | n | n | n | u
SMILES | FLuc modulator | NPC1 promoter act | Luc counter | SMN2 splice up | Rab9 promoter act | ELG1 genotox
COc1ccc(Cn2c(C3CC3)nc3ccc(NC(=O)C4CC4)cc3c2=O)cc1 | 4.3µM | 1.4µM | n | 11µM | 1.6µM | 2.6µM
COc1ccc(N/N=C(\C#N)C(=N)SCc2ccccc2)cc1 | 26.9µM | n | n | n | n | n
CCn1c(SCC(N)=O)nnc1-c1cc2c(C)nn(-c3ccccc3)c2s1 | 15µM | n | n | n | n | n
CC1=C(C(=O)OCc2ccc(C)cc2)C(c2cccc(F)c2F)CC(=O)N1 (stereo unspecified) | n | x | x | n | x | x
O=C(CCCCCNC(=O)N1CCn2c1nc1ccccc12)NCc1ccc(Cl)cc1 | 24µM | n | x | x | n | n
Fc1ccccc1COc1ccc(/C=N/n2cnnc2)cc1 | n | n | n | n | n | n
COc1ccc(CNC(=O)C2=CC(c3cccc(OC)c3)=NS(=O)(=O)N2C)cc1 | n | x | x | x | x | x
COc1ccccc1/C=C/C(=O)Nc1ccc2c(c1)OCCO2 | 0.85µM | u | n | 2.8µM | 0.71µM | u
O=C(/C=C/c1ccco1)Nc1ccc2c(c1)OCCO2 | 1.9µM | 2.2µM | n | 8.9µM | 0.63µM | n
CCOc1ccc(N=C(NN)c2ccc3ccccc3n2)cc1 | 11µM | n | n | n | u | u
